Measurements reported in PubChem BioAssay (NCI).
Compounds without any hit were thinned out: in the full panel of roughly 83,000, 20% have a hit.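 Cell lines were cultured in 96-well plates, exposed to a single compound concentration, and assessed for percent growth 48 hours later.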 A number with no mark means an inactive call. Activity calls are given as the source filed them. How the source made its calls: active means growth percent below 10; inactive means the rest.

Tests used:
Assay in all cases: NCI-60 one-dose screen, 48 h (100 = growth as untreated, 0 = no growth, -100 = all killed)
Conditions in all cases: 10 µM unless noted
[1] = tested on: HT29 colon
[2] = tested on: SNB-75 CNS
[3] = tested on: SNB-19 CNS
[4] = tested on: U251 CNS
[5] = tested on: PC-3 prostate
[6] = tested on: SK-MEL-5 melanoma
[7] = tested on: UACC-62 melanoma
[8] = tested on: LOX IMVI melanoma
[9] = tested on: SK-MEL-28 melanoma
[10] = tested on: SK-MEL-2 melanoma

SMILES	growth [1]	growth [2]	growth [3] [%]	growth [4]	growth [5]	growth [6]	growth [7]	growth [8]	growth [9]	growth [10]
COc1ccc(-c2noc(N)c2-c2cc(OC)c3c(c2)OCO3)cc1	7.22% (active)	3.98% (active)	53.5	10.7%	31.1%	21.2%	44.1%	29.7%	51.8%	-1.35% (active)
C=C(C)[C@H]1CC/C(C)=C/CC[C@]2(C)O[C@H]2CC/C(C=O)=C\C1O (stereo not given in full)	98.2%	106%	112	103%	122%	94.8%	106%	98.1%	115%	1410%
Cc1nn(-c2ccccc2)c2nc(Cl)c(/C=C/C(=O)c3ccccc3)c(-c3ccccc3)c12	103%	89.4%	98.9	104%	101%	96.3%	102%	96.1%	109%	96.4%
CC(C)(C)c1cc(O)c(O)c(C(C)(C)C)c1	53.9%	60.8%	56.9	36%	39.3%	70.4%	33%	47.3%	74.9%	76.6%
CCN(CC)CCOc1ccc(C2=C(c3ccccc3)CCc3cc(OC)ccc32)cc1	-50% (active)	44.2%	53.8	22.2%	7.49% (active)	-68% (active)	-60.2% (active)	-59.6% (active)	-96.2% (active)	-83.1% (active)
S=C1SCN(Cc2ccccc2)CN1Cc1ccco1	27.4%	92.1%	101	97.3%	90.3%	87.3%	91.6%	81.6%	105%	81.1%
O=C1NC(=O)/C(=C\c2ccccc2)C2=C1CCCC2	104%	102%	88	2.63% (active)	20.3%	-78.7% (active)	30%	-58.4% (active)	36.3%	-74.2% (active)
O=C(/C=C/c1ccccc1)CC(c1ccccc1)N1CCOCC1 (stereo not given)	-39.3% (active)	105%	71.8	0.707% (active)	89%	98.9%	85.4%	-92% (active)	107%	-24.5% (active)
Clc1ccc2nc(Cl)c3ccccc3c2c1	44.5%	-15.3% (active)	53.2	20.2%	84.2%	84.4%	96.2%	83.2%	97.6%	99%
Cn1c(=O)c2nc(SCc3ccccc3)n(C)c2n(C)c1=O	113%	104%	89.4	101%	102%	101%	109%	99.1%	119%	101%
Cn1cc(-c2nc(-c3c[nH]c4ncccc34)cs2)c2cccnc21	73.1%	47.1%	82.5	71.6%	76.6%	57.8%	58.6%	54.3%	90.6%	52.7%
Cc1nn(-c2ccc(Cl)cc2)c2nc3c(nc12)c(=O)oc1ccccc13	99.7%	92.1%	100	93.9%	106%	114%	102%	101%	110%	107%
COc1cccc(C2C(C#N)=C(N)Oc3cc(OC)ccc32)c1 (stereo not given)	-21.2% (active)	46.1%	44.1	3.36% (active)	-2.64% (active)	-4.55% (active)	30.9%	13.2%	56.2%	19.8%
COc1ccc(-c2cnnn2-c2cc(OC)c3c(c2)OCO3)cc1	1.26% (active)	23.1%	39.4	3.74% (active)	4.25% (active)	18.1%	26.8%	17.8%	55%	22.4%
COc1ccc(-n2nc3c(c2-c2ccc(OC)c(OC)c2)-c2oncc2CC3)cc1	80%	94.2%	96.9	85.3%	88.3%	81.8%	73.3%	58.1%	75.1%	92.8%
Cc1nn(-c2ccc(Br)cc2)c2nc3c(nc12)C(=O)C(=O)c1ccccc1-3	99.8%	85.7%	92.5	103%	87.7%	89.6%	90.6%	88.1%	96.3%	102%
CCC(C)CC(C)C(=O)c1c(O)ccn(O)c1=O (stereo not given)	97.3%	49.3%	18.6	11.1%	24.5%	25.3%	3.01% (active)	6.78% (active)	29%	41.9%
O=C1/C(=N/O)CCc2ccccc21	101%	82.2%	100	103%	59.8%	102%	87.6%	76.5%	121%	113%
O=c1ccn(C2CCCO2)c(=O)[nH]1 (stereo not given)	98.3%	91.9%	109	97.2%	105%	111%	109%	107%	108%	124%

SMILES	growth [1]	growth [2]	growth [3] [%]	growth [4]	growth [5]	growth [6]	growth [7]	growth [8]	growth [9]	growth [10]
O=C(O)C(=O)O	109%	67.4%	91.7	90%	110%	99.5%	98.7%	92.9%	99.5%	88.3%
O=C(Nc1cccc(C(F)(F)F)c1)Nc1ccc(OCc2nnc(-c3ccc(Cl)cc3)o2)c(F)c1	60.2%	39.4%	69.9	52.7%	45.9%	77.5%	68.8%	63.5%	73.5%	78.7%
O=C(OCCBr)c1ccc(Cl)c([N+](=O)[O-])c1	45.4%	104%	38.9	-31.7% (active)	70%	113%	104%	91.1%	60%	94.1%
COc1ccc2c(c1)nc(N)c1c3cc(OC)c(OC)cc3cn21	9.28% (active)	57.1%	62.2	30.6%	53.1%	34.1%	22.1%	53.2%	57.5%	47.7%
COc1ccc(-c2oc3cc(O)c(OC)c(O)c3c(=O)c2OC)cc1O	46.2%	16.4%	30.9	14%	15.5%	8.22% (active)	36%	15.8%	60.6%	45.6%
Cc1cc(O)c2c(c1)C[C@H]1[C@@H]3CC[C@H]4CC(=O)CC[C@]4(C)[C@H]3CC(=O)[C@]21C	67.6%	98.4%	94.5	81.6%	80.9%	73.3%	57.4%	85.1%	101%	83.3%
COC(=O)[C@]1(CCSC)N[C@H](c2cn(-c3ccccc3)nc2C)[C@@H]2C(=O)N(c3ccccc3)C(=O)[C@@H]21	103%	86%	109	105%	101%	101%	102%	96.1%	109%	121%
O=C1Cc2cc(CCN3CCN(CCOCCO)CC3)c(Cl)cc2N1Cc1ccc(-c2ccccc2-c2nn[nH]n2)cc1	94.2%	82.6%	90.5	94.1%	56.1%	100%	74.9%	89.7%	101%	81.1%
OC(Cc1cccnc1)c1ccccc1 (stereo not given)	106%	99.7%	98.9	98.1%	101%	102%	97.4%	101%	108%	102%
Oc1[nH]c2ccccc2c1/C=c1/ccc2c(c1)N=C(c1cc(F)cc(F)c1)N=2	57.6%	51.6%	67.9	53%	26.2%	69.5%	58.2%	52%	77.4%	41.2%
CN(C)c1ccc(/C=C\c2ccnc3ccccc23)cc1	51.7%	40.9%	79.9	73.9%	67.3%	65.2%	72.8%	72.7%		18.7%
Nc1nc(Cl)c2[nH]cnc2n1	110%	79.6%	92.9	97.6%	122%	105%	100%	105%	113%	85.4%
CC(C)C/C(=N\NC(=O)c1ccncc1)c1cc(Cl)ccc1O	31.1%	44.7%	31.3	25.1%	22.4%	0.654% (active)	6.43% (active)	3.98% (active)	40.5%	7.55% (active)
S=c1[nH]nc2sc3ccccc3n12	101%	81.6%	106	105%	112%	106%	97.4%	99.2%	114%	103%
Cc1ccc2c(c1)C(=O)/C(=C/c1ncc([N+](=O)[O-])n1C)O2	-19.8% (active)	73.8%	11.8	-19% (active)	-2.93% (active)	-38.5% (active)	-13% (active)	-3.36% (active)	-17.2% (active)	-57.8% (active)
COc1ccc(-c2nn(-c3cccc(Cl)c3)cc2C2CC(c3ccccc3)=NN2C(C)=O)cc1 (stereo not given)	62.7%	-3.45% (active)	72.9	66.7%	69%	77.2%	83.5%	76.7%	69.9%	-2.7% (active)
O=C1Nc2ccc(F)cc2/C1=C/c1nc(-c2ccc(F)cc2)n2ccccc12	95.6%	93.6%	105	83.5%	115%	103%	97%	92.9%	112%	132%
Cc1ccc(C(=O)Nc2ccc(Cl)cc2C(=O)NCc2ccccc2)cc1	23.3%	67.3%	92.8	81.5%	76.6%	78.4%	70.7%	79.2%	83.7%	51.7%
COc1ccc2c(c1)nc(N)c1c3ccccc3cn21	73.8%	67.6%	83.4	72.8%	84%	50.8%	58.7%	74.3%	78.8%	83.8%

SMILES	growth [1]	growth [2]	growth [3] [%]	growth [4]	growth [5]	growth [6]	growth [7]	growth [8]	growth [9]	growth [10]
O=c1[nH]c(=O)n(C2CC(O)C(CO)O2)cc1C(F)(F)F (stereo not given)	68.7%	57.6%	55.6	42%	74.8%	29.8%	29.6%	18.3%	75.2%	-17.8% (active)
C/C(=N\N1CC(=O)NC1=O)c1ccc([N+](=O)[O-])o1	102%	96.4%	99.3	102%	93.8%	93.4%	83.2%	67.5%	117%	106%
O=C(Nc1ccncc1)C(=O)c1cn(S(=O)(=O)c2cccc(F)c2)c2ccccc12	1.12% (active)	29.6%	76.5	22.2%	47%	28.7%	37.1%	45.2%	55.5%	-7.51% (active)
CCN(CC)CCOc1ccccc1-n1c(C)ccc1-c1ccccc1	34.5%	93%	102	85.3%	62.8%	90.8%	106%	88.5%	119%	102%
Nc1nonc1-c1nc2ccccc2n1CC(=O)Nc1ccc2c(c1)COC2=O	85.1%	36.5%	87.6	94.4%	80%	77.8%	72.9%	73.2%		89.4%
Clc1cccc(Cc2cn3cc(-c4ccccc4)nc3s2)c1	53.4%	73.8%	65.8	67.7%	51.8%	2.66% (active)	23.3%	23.5%		72%
CCOC(=O)C(C(C)=O)c1nc2sc3cc(Cl)ccc3n2c(=N)c1C#N (stereo not given)	52.8%	34.5%	89.6	86.2%	72.5%	73.9%	67.8%	97.2%	69.8%	74.1%
CC/C(=C\c1ccc(N(C)C)cc1)c1nc2ccccc2c(=O)[nH]1	81.7%	88.3%	102	86.3%	107%	97.4%	84.1%	94.2%	152%	-13.9% (active)
C[n+]1ccc(Nc2ccc(NC(=O)c3ccc(Nc4cc[n+](C)c5ccc(N)cc45)cc3)cc2)cc1	96.9%	97.2%	100	92%	90.1%	90.4%	89.2%	103%		71.5%
Cc1nn(-c2ccccc2)c2ncc3c(c12)C(=O)N(Cc1ccccc1)C3=O	53.5%	-27.1% (active)	47.9	8.03% (active)	75.2%	99.5%	75%	37.2%	91.9%	113%
O=[P@@]1(c2ccccc2)O[C@H](COCc2ccccc2)[C@@H](OCc2ccccc2)[C@H](OCc2ccccc2)[C@H]1NCc1ccccc1	10.9%	27.9%	33.9	20.9%	10.5%	38%	24%	5.71% (active)	49.2%	29.5%
Cc1c(C(N)=O)sc2nc(SCC(=O)Nc3ccc(Cl)cc3)n(-c3ccccc3)c(=O)c12	87.9%	94.3%	101	98.4%	73%	110%	96.8%	98.1%	181%	-16.1% (active)
Cn1cc(-c2nc(-c3c[nH]c4ncc(F)cc34)cs2)c2cccnc21	112%	101%	108	98.6%	104%	97.9%	89.1%	98%	111%	120%
CN(C(=O)c1ccccc1)N(C)C(=O)c1ccccc1	93.4%	105%	101	108%	91.6%	108%	102%	106%	110%	106%
COC(=O)c1ccc2c(c1)nc(-c1ccc(O)c(OC)c1)n2-c1cc(C(C)(C)C)[nH]n1	96.3%	111%	101	93.3%	65.8%	83.6%	88.3%	96.8%		92.3%
c1ccc(-c2nn[nH]n2)c(-c2ccc(CN3CCN(c4nsc5ccccc45)CC3)cc2)c1	58.6%	91.1%	98.3	85.5%	84.7%	97.2%	91.4%	102%	113%	120%
Cc1ccc(NC(=O)CSc2nnc3n(Cc4ccccc4)c(=O)c4c(C)c(C(N)=O)sc4n23)cc1	35%	-46.4% (active)	68.6	38.3%	81.5%	77.1%	55.8%	59.9%	13.9%	44.4%
O=C(c1ccccc1)c1ccccc1Cl	92.9%	88.8%	97.1	99%	96.1%	105%	99.6%	107%	103%	100%
